Assay outcomes (PubChem)
LmPK inh: qHTS Assay for Inhibitors of Leishmania Mexicana Pyruvate Kinase (LmPK). purified LmPK, Kinase-Glo ATP luminescence, 1 h. Q27686. Potency, µM (doses to about 57.5 µM), usual class: inhibitors. 290,000 tested, 0.37% active
Target sequence (Q27686 whole entry, looked up): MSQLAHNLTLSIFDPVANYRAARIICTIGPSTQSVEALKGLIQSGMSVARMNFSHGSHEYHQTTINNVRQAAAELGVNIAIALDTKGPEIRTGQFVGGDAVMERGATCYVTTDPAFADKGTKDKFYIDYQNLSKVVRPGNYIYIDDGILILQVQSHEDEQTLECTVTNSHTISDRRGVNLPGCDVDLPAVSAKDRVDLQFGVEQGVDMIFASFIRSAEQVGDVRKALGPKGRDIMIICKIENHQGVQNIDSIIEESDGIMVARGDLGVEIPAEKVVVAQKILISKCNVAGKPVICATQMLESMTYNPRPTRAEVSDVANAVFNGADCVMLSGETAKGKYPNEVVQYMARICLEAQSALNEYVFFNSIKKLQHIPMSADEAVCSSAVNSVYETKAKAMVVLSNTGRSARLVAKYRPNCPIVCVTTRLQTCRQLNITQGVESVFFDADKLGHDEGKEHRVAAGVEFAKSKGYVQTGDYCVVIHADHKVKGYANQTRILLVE
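Purified LmPK (0.1 nM) converted ADP (0.1 mM) to ATP with PEP (0.5 mM) in imidazole buffer pH 7.2 with KCl and MgCl2, 1 h at room temperature. ATP was read by Kinase-Glo luminescence; data normalized to uninhibited and no-enzyme controls.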
AMA1-RON2 inh: qHTS for Inhibitors of AMA1-RON; Towards Development of Antimalarial Drug Lead: Primary Screen; Plasmodium falciparum AMA1 (3D7) - RON2 peptide interaction; AlphaScreen AMA1-biotinylated RON2 peptide binding; Potency, µM (highest dose often 58.2 µM), hits mostly inhibitors; 360,000 tested, 0.2% active; further: nearly all actives have a fitted effect of over 45% in size
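AMA1 (3D7) with his tag at 25 nM final met compounds first, then biotinylated RON2 peptide at 25 nM; detection used donor plus acceptor beads, 10 µg/mL apiece, read by AlphaScreen after 30 min at room temperature.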
RE007 growth inh: qHTS Assay for Inhibitors of the HIV-1 protein Vpr; Potency, µM (doses to about 92.2 µM), usual class: inhibitors; 360,000 tested, 0.21% active; AID 651644, 2012; S. pombe RE007 Vpr strain, BacTiter-Glo ATP luminescence, 24 h; active means well fitted falling curve with a large enough effect; inconclusive means small, poorly fitted or top-dose-only effect; inactive means no such curve, though single readings can be large or run the other way; further: nearly all actives have a fitted effect of over 50% in size
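Fission yeast RE007 carrying one integrated HIV-1 vpr copy, seeded at OD 0.01 in PMG+AL medium with 23 nL pinned compound. Grown 24 h at 30 degrees; viability read by BacTiter-Glo luminescence after 5 min.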
TbPYK inhibitor: qHTS of Trypanosoma Brucei Inhibitors; pyruvate kinase (Trypanosoma brucei), Q57TT1; TbPYK enzyme, Kinase-Glo Plus ATP luminescence, 45 min; Potency, µM (doses to about 76.8 µM), hits mostly inhibitors; 410,000 tested, 0.12% active; AID 624173, 2012; further: nearly all actives have a fitted effect of over 50% in size
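Activity of T. brucei pyruvate kinase was followed by Kinase-Glo Plus luminescence after the enzyme reacted 45 min at room temperature with 130 uM ADP (final) and substrate. Test compounds were added before ADP at multiple concentrations.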
SARS PLpro yeast: qHTS of Yeast-based Assay for SARS-CoV PLP. S. cerevisiae expressing SARS-CoV PLpro, growth rescue. AID 485353, 2010. 330,000 tested, 0.19% active. Potency, µM (series often up to 32.9 µM), most hits filed as activators; calls by dose curve; further: nearly all actives have a fitted effect of over 55% in size
A number is an active result; [ ] = another dose, or the depositor's remark. Compounds with a hit are over-represented: about 0.81% of the library has one in this group of screens. Unless noted, the call rests on the fitted dose curve; in most records, active means well fitted curve in the direction sought with a large enough effect; inconclusive means small, poorly fitted or top-dose-only effect, or another doubt; inactive means no such curve, though single readings can be large; an effect the other way counts as inactive or inconclusive.

How did C/C(=C(\CCO)SSCC1CCCO1)N(C=O)Cc1cnc(C)nc1N (configuration not stated) do in these assays?
TbPYK inhibitor: inactive

What do the screens show for `CC(C)Oc1ccccc1/C=N/Nc1ccccc1[N+](=O)[O-]`?
LmPK inh: inactive; AMA1-RON2 inh: 7.1µM; RE007 growth inh: inactive; TbPYK inhibitor: inactive; SARS PLpro yeast: inactive

What do the screens show for `O=C(Nc1ccccc1C(=O)N/N=C/c1ccncc1)c1ccccc1`?
LmPK inh: 25µM; AMA1-RON2 inh: inactive; RE007 growth inh: 8.9µM; TbPYK inhibitor: inconclusive; SARS PLpro yeast: inactive

What do the screens show for `COc1cccc(-n2sc3c(c2=S)-c2cc(OC)ccc2NC3(C)C)c1`?
LmPK inh: inactive; AMA1-RON2 inh: 22µM; RE007 growth inh: inactive; TbPYK inhibitor: inactive; SARS PLpro yeast: inactive

How did CCNC(=O)NCCCOc1cccc(CN2CCCCC2)c1 do in these assays?
TbPYK inhibitor: inactive

Results for CCOC1=CC2=C(C(=O)C(Cl)=CC2=O)[C@@H]2CN(S(=O)(=O)c3ccc(C)cc3)[C@@H](c3ccccc3)[C@H]12 ?
AMA1-RON2 inh: inactive; RE007 growth inh: inactive; TbPYK inhibitor: 2.5µM

What do the screens show for `COc1ccccc1-c1nc(-c2ccccn2)no1`?
LmPK inh: 4.5µM; AMA1-RON2 inh: inactive; RE007 growth inh: inconclusive; TbPYK inhibitor: inconclusive; SARS PLpro yeast: inactive

How did O=C(CCNc1ccc(Cc2ccncc2)cc1)c1cccc([N+](=O)[O-])c1 do in these assays?
LmPK inh: inactive; AMA1-RON2 inh: inactive; RE007 growth inh: 35µM; TbPYK inhibitor: inactive; SARS PLpro yeast: inactive

What do the screens show for `COc1ccc2nc3oc(C(=O)Nc4ccc(OC)c(OC)c4)cc3cc2c1`?
LmPK inh: 22µM; AMA1-RON2 inh: inactive; RE007 growth inh: inactive; TbPYK inhibitor: inactive; SARS PLpro yeast: inactive

Results for CC1(C(=O)NS(=O)(=O)c2cccc(OC(F)F)c2)CCN1C(=O)c1ccco1 (configuration not stated) ?
AMA1-RON2 inh: inactive; RE007 growth inh: inactive; TbPYK inhibitor: inactive

What do the screens show for `CCn1nc(-c2ccccc2)nc2c(=O)n(C)c(=O)nc1-2`?
LmPK inh: inactive; AMA1-RON2 inh: inactive; RE007 growth inh: 25µM; TbPYK inhibitor: inactive; SARS PLpro yeast: inactive

How did CCN1/C(=C2\C(=O)N(C)C(=S)N2C)C=Cc2cc(C)ccc21 do in these assays?
LmPK inh: 16µM; AMA1-RON2 inh: inactive; RE007 growth inh: inactive; TbPYK inhibitor: inactive; SARS PLpro yeast: inactive

How did O=C(/C=C/c1ccccc1[N+](=O)[O-])c1ccccc1Br do in these assays?
LmPK inh: inactive; AMA1-RON2 inh: inconclusive; RE007 growth inh: 28µM; TbPYK inhibitor: inactive; SARS PLpro yeast: inactive

What do the screens show for `Cc1ccc(S(=O)(=O)CCC(=O)c2cccc([N+](=O)[O-])c2)cc1`?
LmPK inh: inactive; AMA1-RON2 inh: inactive; RE007 growth inh: 5.6µM; TbPYK inhibitor: inconclusive; SARS PLpro yeast: inactive

How did Cc1cc(N)n2nc(-c3ccccc3)cc2n1 do in these assays?
LmPK inh: 16µM; AMA1-RON2 inh: inactive; RE007 growth inh: inconclusive; TbPYK inhibitor: inactive; SARS PLpro yeast: inactive

What do the screens show for `C[C@H]1Cc2c(COc3ccccc3)nc3c(c2CO1)CN(C(=O)NCCc1c[nH]c2ccccc12)CC3`?
LmPK inh: inactive[11.5 µM]

Results for COc1ccccc1C(=O)Nc1ccc(-c2cc(C(F)(F)F)nn2-c2ccccc2)cc1 ?
TbPYK inhibitor: inactive

What do the screens show for `O=C1CCCC2=C1C(c1ccc(O)c(O)c1)c1c(ccc3ncccc13)N2` (configuration not stated)?
LmPK inh: inactive; AMA1-RON2 inh: inconclusive; RE007 growth inh: inactive; TbPYK inhibitor: 18µM; SARS PLpro yeast: inactive

What do the screens show for `S=c1[nH]nc(-c2ccccc2Cl)n1Cc1ccccc1`?
LmPK inh: inactive; AMA1-RON2 inh: inactive; RE007 growth inh: inactive; TbPYK inhibitor: 6.3µM; SARS PLpro yeast: inactive

How did COc1ccccc1/C=N\Nc1ccccc1[N+](=O)[O-] do in these assays?
LmPK inh: inactive; AMA1-RON2 inh: inconclusive; RE007 growth inh: inactive; TbPYK inhibitor: inactive; SARS PLpro yeast: inactive

How did Cc1nn(CCc2n[nH]c(=S)n2-c2ccc(F)cc2)c(C)c1[N+](=O)[O-] do in these assays?
LmPK inh: inconclusive; AMA1-RON2 inh: inactive; RE007 growth inh: inactive; TbPYK inhibitor: 10µM; SARS PLpro yeast: inactive

Results for CN[C@H]1C[C@@H](N)[C@H](O)[C@@H](O[C@@H]2O[C@H](CO)[C@H](O)[C@@H]3O[C@]4(O[C@@H]23)O[C@H]([C@@H](N)CO)[C@H](O)[C@@H](O)[C@H]4O)[C@@H]1O ?
TbPYK inhibitor: inactive

Results for Cc1nn(CC(=O)N2CCN(c3ccccc3F)CC2)c(=O)c2cccn12 ?
TbPYK inhibitor: inactive

How did CCN1/C(=C2\C(=O)N(C)C(=S)N2c2ccccc2)C=Cc2ccccc21 do in these assays?
LmPK inh: 18µM; AMA1-RON2 inh: inconclusive; RE007 growth inh: inactive; TbPYK inhibitor: inconclusive; SARS PLpro yeast: inactive

What do the screens show for `Fc1ccc(Nc2nc(SCc3cccc(Cl)c3)nc3ccccc23)cc1`?
TbPYK inhibitor: inactive

What do the screens show for `Cc1nn(CCc2n[nH]c(=S)n2-c2ccc(F)c(Cl)c2)c(C)c1[N+](=O)[O-]`?
LmPK inh: inconclusive; AMA1-RON2 inh: inactive; RE007 growth inh: inactive; TbPYK inhibitor: 6.3µM; SARS PLpro yeast: inactive

Results for O=C(Nc1cc(Cl)ccc1Cl)c1ccco1 ?
LmPK inh: inactive; AMA1-RON2 inh: inactive; RE007 growth inh: inactive; TbPYK inhibitor: inactive; SARS PLpro yeast: inactive

How did CCCCCCCCCCCCCCCC(=O)OCC(COC(=O)CCCCCCCCCCCCCCC)OC(=O)CCCCCCCCCCCCCCC do in these assays?
TbPYK inhibitor: inactive

How did O=C1C(O)=CC(=C(c2ccccc2)c2ccccc2)c2ccccc21 do in these assays?
AMA1-RON2 inh: 10µM; RE007 growth inh: inactive; TbPYK inhibitor: inactive

Results for O=C(CSCc1ccc(Cl)cc1)Nc1ccccc1O ?
LmPK inh: inactive; AMA1-RON2 inh: inactive; RE007 growth inh: inactive; TbPYK inhibitor: inactive; SARS PLpro yeast: inactive

How did COc1ccc2cc3cc(C(=O)Nc4ccc5c(c4)OCO5)oc3nc2c1 do in these assays?
LmPK inh: inactive; AMA1-RON2 inh: inactive; RE007 growth inh: inactive; TbPYK inhibitor: inactive; SARS PLpro yeast: inactive

How did Cc1cccc(C[C@H](C(=O)O)N2C(=O)c3ccc(C(=O)O)cc3C2=O)c1 do in these assays?
SARS PLpro yeast: inactive

How did O=C(O)CSc1ccc(NC(=O)Nc2ccccc2F)cc1 do in these assays?
LmPK inh: 16µM; AMA1-RON2 inh: inactive; RE007 growth inh: inconclusive; TbPYK inhibitor: inconclusive; SARS PLpro yeast: inactive
